Values joined by “and” are separate entries in the source; they are usually repeats but may differ in a detail not shown here. Equal values may be shown once. Out of some 5,500 compounds screened, about 2,000 (36%) were called active. Roughly 18% stayed inconclusive and do not appear here. Rule as the data show it: active = normalized growth mostly below about 0.91 (no sharp cut-off); inconclusive = no clear call, values can overlap the other calls; inactive = mostly above about 0.92. Some of the results follow.
Assay: chemical genetic growth profiling, strain panel (AID 1159580);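 also: tested at 20 µM; growth read once vehicle control cultures reached saturation at 30 °C; 1 = growth at the plate median or of vehicle wells; lower values mean less growth of the strain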
Settings: growth OD

Measured: normalized growth

COc1ccc(C(=O)N2CCCC2=O)cc1
inactive: S. cerevisiae deletion strains, locus YJR075W, strain HOC1, active compounds read low 0.99 | S. cerevisiae deletion strains, locus YKL009W, strain mrt4, active compounds read low 0.97 | S. cerevisiae deletion strains, locus YKL068W, active compounds read low 0.976 | S. cerevisiae deletion strains, locus YKL085W, strain MDH1 (second series), active compounds read low 0.984 | S. cerevisiae deletion strains, locus YKL085W, strain MDH1, active compounds read low 0.984 | S. cerevisiae deletion strains, locus YKL160W, strain elf1, active compounds read low 0.952 | S. cerevisiae deletion strains, locus YKL190W, strain CNB1, active compounds read low 0.993 | S. cerevisiae deletion strains, locus YKR001C, strain vps1, active compounds read low 0.968 | S. cerevisiae deletion strains, locus YKR026C, strain gcn3, active compounds read low 0.976 | S. cerevisiae deletion strains, locus YKR091W, strain srl3, active compounds read low 0.969 | S. cerevisiae deletion strains, locus YLL001W, strain dnm1, active compounds read low 0.963 | S. cerevisiae deletion strains, locus YLL026W, active compounds read low 0.98 | S. cerevisiae deletion strains, locus YLL041C, strain sdh2, active compounds read low 0.986 | S. cerevisiae deletion strains, locus YLR027C, strain aat2, active compounds read low 0.963 | S. cerevisiae deletion strains, locus YLR039C, strain RIC1, active compounds read low 0.947 | S. cerevisiae deletion strains, locus YLR058C, strain SHM2, active compounds read low 0.978 | S. cerevisiae deletion strains, locus YLR102C, strain apc9, active compounds read low 0.979 | S. cerevisiae deletion strains, locus YLR221C, strain rsa3, active compounds read low 0.945 | S. cerevisiae deletion strains, locus YLR258W, strain gsy2, active compounds read low 0.98 | S. cerevisiae deletion strains, locus YLR262C, strain YPT6 (second series), active compounds read low 0.967 | S. cerevisiae deletion strains, locus YLR262C, strain YPT6, active compounds read low 0.902 | S. cerevisiae deletion strains, locus YLR268W, strain sec22, active compounds read low 0.971 | S. cerevisiae deletion strains, locus YLR320W, strain mms22, active compounds read low 0.933 | S. cerevisiae deletion strains, locus YLR330W, strain CHS5, active compounds read low 0.986 | S. cerevisiae deletion strains, locus YLR342W, strain FKS1 (second series), active compounds read low 0.995 | S. cerevisiae deletion strains, locus YLR342W, strain FKS1, active compounds read low 0.99 | S. cerevisiae deletion strains, locus YLR357W, strain rsc2, active compounds read low 0.991 | S. cerevisiae deletion strains, locus YLR370C, strain arc18, active compounds read low 0.963 | S. cerevisiae deletion strains, locus YLR371W, strain rom2, active compounds read low 0.993 | S. cerevisiae deletion strains, locus YLR384C, strain iki3, active compounds read low 0.958 | S. cerevisiae deletion strains, locus YLR418C, strain cdc73, active compounds read low 0.967 | S. cerevisiae deletion strains, locus YML016C, strain PPZ1, active compounds read low 0.983 | S. cerevisiae deletion strains, locus YML032C, strain rad52, active compounds read low 1 | S. cerevisiae deletion strains, locus YML120C, strain ndi1, active compounds read low 0.94 | S. cerevisiae deletion strains, locus YML124C, strain tub3, active compounds read low 0.994 | S. cerevisiae deletion strains, locus YMR058W, strain fet3, active compounds read low 0.971 | S. cerevisiae deletion strains, locus YMR078C, strain ctf18, active compounds read low 0.974 | S. cerevisiae deletion strains, locus YMR125W, strain sto1, active compounds read low 0.973 | S. cerevisiae deletion strains, locus YMR129W, active compounds read low 0.986 | S. cerevisiae deletion strains, locus YMR205C, strain PFK2, active compounds read low 0.971 | S. cerevisiae deletion strains, locus YMR223W, strain ubp8, active compounds read low 0.995 | S. cerevisiae deletion strains, locus YMR231W, strain pep5, active compounds read low 0.978 | S. cerevisiae deletion strains, locus YMR263W, strain SAP30, active compounds read low 0.964 | S. cerevisiae deletion strains, locus YMR307W, strain GAS1, active compounds read low 0.99 | S. cerevisiae deletion strains, locus YNL067W, strain RPL9B, active compounds read low 0.974 | S. cerevisiae deletion strains, locus YNL071W, strain lat1, active compounds read low 0.982 | S. cerevisiae deletion strains, locus YNL128W, strain TEP1, active compounds read low 0.979 | S. cerevisiae deletion strains, locus YNL153C, strain GIM3, active compounds read low 0.965 and 1.01 | S. cerevisiae deletion strains, locus YNL175C, strain NOP13, active compounds read low 1 | S. cerevisiae deletion strains, locus YNL197C, strain WHI3, active compounds read low 1.01 | S. cerevisiae deletion strains, locus YNL209W, strain ssb2, active compounds read low 0.984 | S. cerevisiae deletion strains, locus YNL224C, strain SQS1, active compounds read low 1.02 | S. cerevisiae deletion strains, locus YNL233W, strain BNI4, active compounds read low 0.99 | S. cerevisiae deletion strains, locus YNL248C, strain rpa49, active compounds read low 0.976 | S. cerevisiae deletion strains, locus YNL250W, strain rad50, active compounds read low 0.964 | S. cerevisiae deletion strains, locus YNL271C, strain bni1, active compounds read low 0.986 | S. cerevisiae deletion strains, locus YNL298W, strain CLA4, active compounds read low 0.982 | S. cerevisiae deletion strains, locus YNL307C, strain MCK1, active compounds read low 0.989 | S. cerevisiae deletion strains, locus YNL322C, strain KRE1 (second series), active compounds read low 0.955 | S. cerevisiae deletion strains, locus YNL322C, strain KRE1, active compounds read low 0.986 and 1 | S. cerevisiae deletion strains, locus YNR049C, strain mso1, active compounds read low 0.954 | S. cerevisiae deletion strains, locus YNR052C, strain pop2, active compounds read low 0.974 | S. cerevisiae deletion strains, locus YOL006C, strain TOP1, active compounds read low 0.921 | S. cerevisiae deletion strains, locus YOL012C, strain htz1 0.923 | S. cerevisiae deletion strains, locus YOL147C, strain pex11, active compounds read low 0.99 | S. cerevisiae deletion strains, locus YOR001W, strain rrp6, active compounds read low 0.998 | S. cerevisiae deletion strains, locus YOR061W, strain CKA2, active compounds read low 0.949 | S. cerevisiae deletion strains, locus YOR069W, strain VPS5, active compounds read low 0.987 | S. cerevisiae deletion strains, locus YOR070C, strain gyp1, active compounds read low 0.991 | S. cerevisiae deletion strains, locus YOR080W, strain dia2, active compounds read low 0.976 | S. cerevisiae deletion strains, locus YOR083W, strain WHI5 (second series), active compounds read low 1.02 | S. cerevisiae deletion strains, locus YOR083W, strain WHI5, active compounds read low 0.946 | S. cerevisiae deletion strains, locus YOR106W, strain vam3, active compounds read low 0.93 | S. cerevisiae deletion strains, locus YOR136W, strain idh2, active compounds read low 0.99 | S. cerevisiae deletion strains, locus YOR144C, strain elg1, active compounds read low 0.999 | S. cerevisiae deletion strains, locus YOR184W, strain ser1, active compounds read low 0.993 | S. cerevisiae deletion strains, locus YOR265W, strain rbl2, active compounds read low 0.989 | S. cerevisiae deletion strains, locus YOR270C, strain vph1, active compounds read low 0.929 | S. cerevisiae deletion strains, locus YOR290C, strain snf2, active compounds read low 0.933 | S. cerevisiae deletion strains, locus YOR316C, strain cot1, active compounds read low 0.978 | S. cerevisiae deletion strains, locus YPL051W, strain arl3, active compounds read low 1.01 | S. cerevisiae deletion strains, locus YPL055C, strain LGE1, active compounds read low 0.988 | S. cerevisiae deletion strains, locus YPL078C, strain atp4, active compounds read low 0.963 | S. cerevisiae deletion strains, locus YPL106C, strain sse1, active compounds read low 0.925 | S. cerevisiae deletion strains, locus YPL240C, strain hsp82, active compounds read low 0.986 | S. cerevisiae deletion strains, locus YPL241C, strain CIN2, active compounds read low 1.03 and 1 | S. cerevisiae deletion strains, locus YPR119W, strain clb2, active compounds read low 0.991 | S. cerevisiae deletion strains, locus YPR141C, strain kar3, active compounds read low 0.962 | S. cerevisiae deletion strains, locus YPR163C, strain tif3, active compounds read low 1 | S. cerevisiae deletion strains, locus YPR167C, strain met16, active compounds read low 0.972 | S. cerevisiae deletion strains, strain wtn01, active compounds read low 0.984 | S. cerevisiae strains, strain wild type, active compounds read low 0.993

Reference: PubChem BioAssay AID1159580 (chemical genetic matrix, 2015)
